Source: PubChem BioAssay (NCI)
Compounds without any hit were thinned out: in the full panel of roughly 83,000, 20% have a hit.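 Growth was measured after 48 h exposure to one concentration of compound in 96-well plates. Values under 10 count as active.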 A number with no mark means an inactive call. Calls of active or inactive are those of the source.

Key:
Test in all cases: NCI-60 one-dose screen, 48 h (100 = growth as untreated, 0 = no growth, -100 = all killed)
Conditions in all cases: 10 µM unless noted
HT29 colon = system: HT29 colon
SNB-75 CNS = system: SNB-75 CNS
SNB-19 CNS = system: SNB-19 CNS
U251 CNS = system: U251 CNS
PC-3 prostate = system: PC-3 prostate
SK-MEL-5 melanoma = system: SK-MEL-5 melanoma
LOX IMVI melanoma = system: LOX IMVI melanoma
SK-MEL-28 melanoma = system: SK-MEL-28 melanoma
UACC-62 melanoma = system: UACC-62 melanoma
SK-MEL-2 melanoma = system: SK-MEL-2 melanoma

SMILES | growth (HT29 colon) | growth (SNB-75 CNS) | growth (SNB-19 CNS) | growth (U251 CNS) | growth (PC-3 prostate) | growth (SK-MEL-5 melanoma) | growth (LOX IMVI melanoma) | growth (SK-MEL-28 melanoma) | growth (UACC-62 melanoma) | growth (SK-MEL-2 melanoma)
N#Cc1cnc2cc(OC[C@H](O)CO)c(NC(=O)CC3CSSC3)cc2c1Nc1ccc(OCc2cccc(F)c2)c(Cl)c1 | -77.8% (active) | -92.3% (active) | -64.6% (active) | -69.2% (active) | -100% (active) | -95.9% (active) | -86.3% (active) | -84.6% (active) | – | –
CC(C)[C@H]1CC[C@H]2[C@@H](CC[C@H]3[C@](C)(CN)CCC[C@]23C)C1 | -57.7% (active) | 69% | 98.1% | 6.81% (active) | 65.1% | 99.5% | – | 102% | 92.7% | 80.3%
CSc1nc2c(c(=O)n1C)C(c1ccccc1)C1=C(N2)/C(=C/c2ccccc2)CCC1 (stereo not given) | 53.7% | 57.9% | 66.1% | 48.8% | 48.1% | 40% | – | 78.7% | 58.2% | 29.5%
N#Cc1c2ccccc2c2n1-c1ccccc1OC(c1ccccc1)C2=O (stereo not given) | 23.1% | 24.2% | 23.5% | 17.9% | 32.1% | 10.6% | 9.92% (active) | 93.8% | – | 59.9%
COc1ccc(COC(C)=O)cc1 | 113% | 114% | 114% | 107% | 95.3% | 108% | – | 113% | 111% | 113%
O=C(C(=O)N1CCOCC1)c1ccc(OC2OC(CO)C(O)C(O)C2O)cc1 (stereo not given) | 100% | 89.5% | 102% | 105% | 110% | 108% | – | 105% | 103% | 96.2%
O=C(C(=O)N1CCCCC1)c1ccc(OC2OC(CO)C(O)C(O)C2O)cc1 (stereo not given) | 100% | 91.9% | 96.8% | 96.4% | 97.3% | 105% | – | 104% | 97.9% | –
COc1cc2c(-c3nc4cc(Cl)c(F)cc4s3)cc(=O)oc2c(C)c1OC | -80% (active) | -90.3% (active) | 34.7% | -92.3% (active) | 19.2% | -84.2% (active) | -73.5% (active) | -28.6% (active) | – | -82.2% (active)
Cc1ccc(C(O)C2=CC(=O)c3ccccc3C2=O)cc1 (stereo not given) | 107% | 92.3% | 102% | 96% | 89.4% | 97.7% | – | 112% | 90.5% | 116%
CC[C@]1(O)CC2CN(CCc3c([nH]c4ccccc34)[C@@](C(=O)OC)(c3cc4c(cc3OC)N(C)[C@H]3[C@@](O)(C(=O)OC)[C@H](OC(C)=O)[C@]5(CC)C=CCN6CC[C@]43[C@@H]65)C2)C1 (stereo not given in full) | 3.18% (active) | 5.29% (active) | 43.8% | 17.3% | 28.1% | -61.3% (active) | 18.9% | 68.1% | – | 34.3%
Fc1ccc(-c2nc(Nc3ccc(-c4nc5ccccc5[nH]4)cc3)nc(N3CCOCC3)n2)cc1 | -78.6% (active) | -92.6% (active) | -81.2% (active) | -93% (active) | -93.5% (active) | -97.6% (active) | -93% (active) | -84.7% (active) | – | -71.3% (active)
C=Cc1nn2c(CCC(=O)c3nc4ccccc4[nH]3)nnc2s1 | 105% | 110% | 107% | 104% | 98% | 98.2% | 95% | 113% | – | 97.5%
O=C(/C(=C/c1ccc([N+](=O)[O-])cc1)c1ccccc1)c1ccccc1 | 44.1% | 70.6% | 75.9% | 52.6% | 59.1% | 43.6% | 5.01% (active) | 97.9% | – | –
COc1cc(C2=NN(C(C)=O)C(c3ccc(OC(C)=O)cc3OC(C)=O)O2)c(OC(C)=O)c2ccccc12 (stereo not given) | 29.9% | 50.4% | 36.7% | 15.7% | 42.9% | 7.09% (active) | 2.78% (active) | – | – | –
CC1SC(c2c(Cl)cccc2Cl)N(NC(=O)c2[nH]c3ccc(F)cc3c2-c2ccccc2)C1=O (stereo not given) | 34.8% | -53% (active) | 37.4% | 10.7% | 32.2% | 54.6% | – | 71.2% | 74.8% | 72%
COc1ccc(-c2csc(NC(=O)c3cc(O)c(O)c(O)c3)n2)cc1 | 92.3% | 58.8% | 59.9% | 45.6% | 68.4% | 51% | 50.6% | 89.1% | – | 71.4%
O=C(Nc1ccccc1Cl)c1cnc2ccc(C3CCNCC3)cn12 | 18% | -6.82% (active) | 84.6% | 88.4% | 72.1% | 90.6% | – | – | 93.6% | 92.4%
Cc1c(C(N)=O)sc2ncn(Cc3ccccc3)c(=O)c12 | 103% | 92.6% | 102% | 96.9% | 113% | 103% | 89.6% | 112% | – | 109%
COc1cc(/C=C/C(=O)Nc2ccc3c(c2)/C(=C\c2cccn2C)C(=O)N3)cc(OC)c1OC | 53.9% | 9.39% (active) | 65.3% | 52.4% | 59.9% | 18.2% | 41.4% | 63.1% | – | 25.1%
O=C(Nc1nc(-c2ccc(Cl)cc2)cs1)c1cc(O)c(O)c(O)c1 | 71.9% | 36.7% | 25.9% | 23.5% | 46.9% | 24.6% | 1.72% (active) | 42.9% | – | 31.9%
N#Cc1cccc(/C=C(/C(=O)c2ccccc2)c2ccccc2)c1 | 70.1% | 69.4% | 83% | 60.1% | 66.5% | 49.3% | 14.1% | 100% | – | –
CC(C)[C@]12O[C@H]1[C@@H]1O[C@]13[C@]1(O[C@H]1C[C@H]1C4=C(CC[C@@]13C)C(=O)OC4)[C@@H]2OC(=O)CN(C)C | 0.899% (active) | -65.4% (active) | 23% | 15.4% | 19.6% | -20.1% (active) | – | 1.04% (active) | -34.8% (active) | -60% (active)
COc1cc(C2NC(c3ccc(Cl)cc3)C(C)C(=NC(=O)c3cnccn3)C2C)cc(OC)c1OC (stereo not given) | 67.8% | 90.9% | 86.7% | 77.9% | 88.8% | 82.3% | – | 110% | 101% | 97.3%
COc1ccc(C2=NNC(c3cc(Cc4ccc(O)c(C5CC(c6ccc(OC)cc6)=NN5)c4)ccc3O)C2)cc1 (stereo not given) | 92.2% | 46.6% | 48.2% | 24.8% | 42.4% | 47.4% | – | – | 49.2% | 20.1%
COC(=O)[C@]12CC[C@@H](C)[C@H](C)[C@@H]1C1=CC[C@@H]3[C@@]4(C)C[C@@H](OC(=O)c5ccco5)[C@H](O)[C@@](C)(CO)[C@@H]4[C@H](O)C[C@@]3(C)[C@]1(C)CC2 | -92.8% (active) | -84.4% (active) | -71% (active) | -85.2% (active) | -100% (active) | -99.9% (active) | -99.4% (active) | -84.6% (active) | – | –
O=C(NCCCO)c1cc(Cl)ccc1O | 3.68% (active) | 27.8% | 31.1% | 12.3% | 7.13% (active) | 18.4% | 13.3% | – | – | –
CC(=O)c1ccc2c3c(n(C)c2c1)CCCC3 | 92.6% | 92.1% | 99.6% | 102% | 100% | 102% | – | 96.5% | 96.5% | 104%
Nc1ccccc1-c1ccc([N+](=O)[O-])cc1 | 78.1% | 71.9% | 67.3% | 67.4% | 38.9% | 34.8% | 54.7% | 88.4% | – | 24.3%
COc1ccc(-c2nnc(COc3ccc(NC(=O)Nc4cc(C(F)(F)F)cc(C(F)(F)F)c4)cc3F)o2)cc1 | 2.11% (active) | 16.7% | 14.4% | 0.294% (active) | -12.8% (active) | -21.4% (active) | -15% (active) | 16.6% | – | -32.9% (active)
